Measurements from the supplement of paper PMC11732987, “Enantioselective OTUD7B fragment discovery through chemoproteomics screening and high-throughput optimisation” (Communications Chemistry, 2025).

Key:
Assay in all cases: log2 ratio of Biotin-Ahx-Ub-VS probe labelling (fragment/DMSO); higher = less target engagement (more negative = stronger competition), active = hit call of the paper (q ≤ 0.05, log2 ratio ≤ -1)
Conditions in all cases: compound concentration: 200 uM; treatment time: 3 h
[1] = molecular target: T1, USP42 (UniProt Q9H9J4)
T1 sequence (whole entry): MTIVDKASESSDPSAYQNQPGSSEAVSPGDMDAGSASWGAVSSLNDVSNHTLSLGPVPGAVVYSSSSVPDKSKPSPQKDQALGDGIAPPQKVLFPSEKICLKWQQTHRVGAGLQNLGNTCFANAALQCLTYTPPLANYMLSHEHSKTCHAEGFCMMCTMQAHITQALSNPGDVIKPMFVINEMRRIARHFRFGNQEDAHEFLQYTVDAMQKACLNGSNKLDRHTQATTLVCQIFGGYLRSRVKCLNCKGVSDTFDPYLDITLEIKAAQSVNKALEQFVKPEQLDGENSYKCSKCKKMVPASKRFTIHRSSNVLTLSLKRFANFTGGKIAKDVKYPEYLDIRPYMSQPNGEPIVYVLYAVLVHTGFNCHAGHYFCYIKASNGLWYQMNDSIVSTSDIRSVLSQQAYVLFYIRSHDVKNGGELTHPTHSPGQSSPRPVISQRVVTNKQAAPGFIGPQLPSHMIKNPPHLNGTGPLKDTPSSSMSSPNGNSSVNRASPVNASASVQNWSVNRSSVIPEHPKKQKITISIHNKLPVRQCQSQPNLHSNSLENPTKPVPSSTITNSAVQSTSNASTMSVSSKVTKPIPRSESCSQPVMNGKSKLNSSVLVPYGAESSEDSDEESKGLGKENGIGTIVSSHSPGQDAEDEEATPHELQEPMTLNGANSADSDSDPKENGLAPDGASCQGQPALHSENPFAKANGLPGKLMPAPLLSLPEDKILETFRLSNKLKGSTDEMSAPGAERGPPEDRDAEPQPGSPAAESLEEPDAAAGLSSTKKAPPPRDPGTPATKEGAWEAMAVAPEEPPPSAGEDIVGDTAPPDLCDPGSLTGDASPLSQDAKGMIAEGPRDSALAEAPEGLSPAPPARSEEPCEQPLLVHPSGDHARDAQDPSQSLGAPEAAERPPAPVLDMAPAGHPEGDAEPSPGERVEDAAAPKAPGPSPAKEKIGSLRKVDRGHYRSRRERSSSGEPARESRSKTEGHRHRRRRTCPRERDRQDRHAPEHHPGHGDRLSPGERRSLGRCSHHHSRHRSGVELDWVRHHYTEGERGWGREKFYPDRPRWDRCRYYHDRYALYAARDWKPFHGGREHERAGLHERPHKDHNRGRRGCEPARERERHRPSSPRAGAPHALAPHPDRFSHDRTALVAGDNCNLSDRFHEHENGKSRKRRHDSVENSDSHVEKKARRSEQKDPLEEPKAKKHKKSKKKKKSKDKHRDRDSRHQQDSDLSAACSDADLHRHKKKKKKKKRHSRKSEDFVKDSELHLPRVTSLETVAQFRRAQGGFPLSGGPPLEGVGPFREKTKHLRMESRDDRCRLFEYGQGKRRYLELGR
In short: (§1)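 Labelled DUBs were enriched with NeutrAvidin, digested with LysC and trypsin, and run by diaPASEF LC-MS/MS. The labelling used Biotin-Ahx-Ub-VS at 0.5 µM final for 1 h on HEK293T lysate (495 µg per sample) previously treated in triplicate with fragment at 200 µM or vehicle for 3 h. Values are average log2 fragment/vehicle ratios by unpaired t-test on global-median-normalised Spectronaut quantities of proteins with ≥2 unique peptides.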

[2] = molecular target: USP46 (UniProt P62068)
Chain of USP46 (P62068 whole entry): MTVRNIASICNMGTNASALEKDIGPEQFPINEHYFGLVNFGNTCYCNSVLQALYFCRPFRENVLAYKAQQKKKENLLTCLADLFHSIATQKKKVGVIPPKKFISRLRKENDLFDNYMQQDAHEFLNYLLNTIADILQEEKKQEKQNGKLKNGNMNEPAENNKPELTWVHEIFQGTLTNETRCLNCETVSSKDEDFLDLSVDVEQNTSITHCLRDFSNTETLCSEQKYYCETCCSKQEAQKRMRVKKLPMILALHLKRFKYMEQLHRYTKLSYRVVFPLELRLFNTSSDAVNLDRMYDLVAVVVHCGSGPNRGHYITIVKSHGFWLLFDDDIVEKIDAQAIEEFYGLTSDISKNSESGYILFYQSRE
In short: as §1

[3] = molecular target: T2, USP47 (UniProt Q96K76)
T2 sequence (whole entry): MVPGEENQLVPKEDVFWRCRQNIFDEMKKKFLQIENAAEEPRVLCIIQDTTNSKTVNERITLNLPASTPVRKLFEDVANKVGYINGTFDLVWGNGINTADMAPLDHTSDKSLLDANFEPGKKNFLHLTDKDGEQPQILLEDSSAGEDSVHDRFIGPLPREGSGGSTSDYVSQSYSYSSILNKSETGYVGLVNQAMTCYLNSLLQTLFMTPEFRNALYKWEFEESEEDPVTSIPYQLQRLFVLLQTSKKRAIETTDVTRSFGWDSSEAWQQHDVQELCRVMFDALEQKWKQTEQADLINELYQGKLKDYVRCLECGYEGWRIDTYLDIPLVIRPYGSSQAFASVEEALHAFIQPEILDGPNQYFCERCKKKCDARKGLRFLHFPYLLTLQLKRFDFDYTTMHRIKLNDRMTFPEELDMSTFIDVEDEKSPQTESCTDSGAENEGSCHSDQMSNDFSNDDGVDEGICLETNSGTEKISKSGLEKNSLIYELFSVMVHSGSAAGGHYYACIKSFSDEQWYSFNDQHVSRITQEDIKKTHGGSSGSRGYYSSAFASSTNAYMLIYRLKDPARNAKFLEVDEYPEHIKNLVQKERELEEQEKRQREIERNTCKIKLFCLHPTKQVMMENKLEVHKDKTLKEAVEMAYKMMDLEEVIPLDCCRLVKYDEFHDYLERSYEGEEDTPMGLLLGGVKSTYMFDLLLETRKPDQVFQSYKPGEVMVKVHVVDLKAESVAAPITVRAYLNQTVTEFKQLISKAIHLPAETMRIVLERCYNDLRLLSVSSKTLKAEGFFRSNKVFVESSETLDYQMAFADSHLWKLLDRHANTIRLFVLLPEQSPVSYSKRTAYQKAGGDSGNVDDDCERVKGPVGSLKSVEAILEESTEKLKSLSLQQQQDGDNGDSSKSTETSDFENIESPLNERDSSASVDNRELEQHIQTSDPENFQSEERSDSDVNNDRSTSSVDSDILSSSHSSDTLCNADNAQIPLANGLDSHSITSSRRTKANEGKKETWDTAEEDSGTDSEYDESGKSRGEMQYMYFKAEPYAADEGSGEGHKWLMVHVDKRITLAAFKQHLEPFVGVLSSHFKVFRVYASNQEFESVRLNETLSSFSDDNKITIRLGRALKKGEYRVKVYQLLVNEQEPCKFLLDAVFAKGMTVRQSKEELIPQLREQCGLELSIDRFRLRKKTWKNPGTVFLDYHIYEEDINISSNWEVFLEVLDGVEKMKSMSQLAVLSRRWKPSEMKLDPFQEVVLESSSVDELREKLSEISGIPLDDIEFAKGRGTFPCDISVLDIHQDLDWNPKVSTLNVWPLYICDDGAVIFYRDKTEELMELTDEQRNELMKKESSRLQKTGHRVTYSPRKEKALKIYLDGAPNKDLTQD
In short: as §1

[4] = molecular target: T3, USP48 (UniProt Q86UV5)
T3 sequence (whole entry): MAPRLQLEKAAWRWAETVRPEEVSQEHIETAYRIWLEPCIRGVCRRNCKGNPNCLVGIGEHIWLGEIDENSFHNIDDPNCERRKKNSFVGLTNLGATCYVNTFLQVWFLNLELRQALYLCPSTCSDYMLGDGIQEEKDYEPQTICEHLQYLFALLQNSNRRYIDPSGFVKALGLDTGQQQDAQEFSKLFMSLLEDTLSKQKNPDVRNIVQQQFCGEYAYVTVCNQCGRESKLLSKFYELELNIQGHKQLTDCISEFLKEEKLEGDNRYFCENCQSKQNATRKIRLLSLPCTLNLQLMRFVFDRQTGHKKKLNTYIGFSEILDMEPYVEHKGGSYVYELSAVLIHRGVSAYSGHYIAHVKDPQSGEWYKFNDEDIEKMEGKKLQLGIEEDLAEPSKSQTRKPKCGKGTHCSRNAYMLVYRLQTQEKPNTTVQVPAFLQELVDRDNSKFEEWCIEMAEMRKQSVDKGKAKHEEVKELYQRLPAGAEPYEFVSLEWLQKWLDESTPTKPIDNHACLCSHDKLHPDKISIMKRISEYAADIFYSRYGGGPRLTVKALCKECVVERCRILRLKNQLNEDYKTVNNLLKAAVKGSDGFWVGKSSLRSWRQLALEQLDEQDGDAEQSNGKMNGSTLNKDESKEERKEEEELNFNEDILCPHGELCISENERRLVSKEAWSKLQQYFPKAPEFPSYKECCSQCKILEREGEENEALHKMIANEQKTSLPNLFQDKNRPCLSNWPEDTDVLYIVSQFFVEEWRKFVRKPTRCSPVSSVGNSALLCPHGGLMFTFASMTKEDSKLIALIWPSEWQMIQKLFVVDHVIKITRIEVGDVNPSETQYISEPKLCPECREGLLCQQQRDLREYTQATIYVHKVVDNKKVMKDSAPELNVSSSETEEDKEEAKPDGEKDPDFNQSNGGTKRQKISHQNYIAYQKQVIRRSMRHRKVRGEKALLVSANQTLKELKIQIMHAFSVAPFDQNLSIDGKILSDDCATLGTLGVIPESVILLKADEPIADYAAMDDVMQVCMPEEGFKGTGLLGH
In short: as §1

[5] = molecular target: T4, USP5 (UniProt P45974)
T4 sequence (whole entry): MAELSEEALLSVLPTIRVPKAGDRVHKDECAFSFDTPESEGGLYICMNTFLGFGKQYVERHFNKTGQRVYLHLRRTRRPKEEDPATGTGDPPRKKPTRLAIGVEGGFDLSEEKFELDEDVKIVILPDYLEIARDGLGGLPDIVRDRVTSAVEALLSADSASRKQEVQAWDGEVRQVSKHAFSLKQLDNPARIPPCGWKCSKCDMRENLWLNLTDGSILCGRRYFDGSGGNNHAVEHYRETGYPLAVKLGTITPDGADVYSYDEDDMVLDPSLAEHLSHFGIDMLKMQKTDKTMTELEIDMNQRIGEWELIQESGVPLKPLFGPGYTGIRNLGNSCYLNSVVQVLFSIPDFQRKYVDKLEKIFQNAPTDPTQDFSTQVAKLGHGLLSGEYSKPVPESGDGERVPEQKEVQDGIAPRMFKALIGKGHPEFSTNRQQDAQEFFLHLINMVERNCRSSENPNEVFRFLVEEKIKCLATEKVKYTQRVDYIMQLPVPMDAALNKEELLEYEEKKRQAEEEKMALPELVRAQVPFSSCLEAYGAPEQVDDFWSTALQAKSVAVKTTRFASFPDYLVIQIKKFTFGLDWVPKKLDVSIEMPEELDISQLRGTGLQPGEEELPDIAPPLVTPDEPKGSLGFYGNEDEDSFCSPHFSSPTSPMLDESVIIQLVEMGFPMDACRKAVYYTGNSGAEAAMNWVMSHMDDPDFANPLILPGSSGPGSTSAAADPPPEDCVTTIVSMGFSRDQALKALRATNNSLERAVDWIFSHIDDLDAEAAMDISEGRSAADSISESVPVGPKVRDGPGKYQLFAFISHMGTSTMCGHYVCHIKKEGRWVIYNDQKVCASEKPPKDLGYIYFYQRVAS
In short: as §1

[6] = molecular target: USP54 (UniProt Q70EL1)
In short: as §1

[7] = molecular target: USP7 (UniProt Q93009)
Chain of USP7 (Q93009 whole entry, looked up): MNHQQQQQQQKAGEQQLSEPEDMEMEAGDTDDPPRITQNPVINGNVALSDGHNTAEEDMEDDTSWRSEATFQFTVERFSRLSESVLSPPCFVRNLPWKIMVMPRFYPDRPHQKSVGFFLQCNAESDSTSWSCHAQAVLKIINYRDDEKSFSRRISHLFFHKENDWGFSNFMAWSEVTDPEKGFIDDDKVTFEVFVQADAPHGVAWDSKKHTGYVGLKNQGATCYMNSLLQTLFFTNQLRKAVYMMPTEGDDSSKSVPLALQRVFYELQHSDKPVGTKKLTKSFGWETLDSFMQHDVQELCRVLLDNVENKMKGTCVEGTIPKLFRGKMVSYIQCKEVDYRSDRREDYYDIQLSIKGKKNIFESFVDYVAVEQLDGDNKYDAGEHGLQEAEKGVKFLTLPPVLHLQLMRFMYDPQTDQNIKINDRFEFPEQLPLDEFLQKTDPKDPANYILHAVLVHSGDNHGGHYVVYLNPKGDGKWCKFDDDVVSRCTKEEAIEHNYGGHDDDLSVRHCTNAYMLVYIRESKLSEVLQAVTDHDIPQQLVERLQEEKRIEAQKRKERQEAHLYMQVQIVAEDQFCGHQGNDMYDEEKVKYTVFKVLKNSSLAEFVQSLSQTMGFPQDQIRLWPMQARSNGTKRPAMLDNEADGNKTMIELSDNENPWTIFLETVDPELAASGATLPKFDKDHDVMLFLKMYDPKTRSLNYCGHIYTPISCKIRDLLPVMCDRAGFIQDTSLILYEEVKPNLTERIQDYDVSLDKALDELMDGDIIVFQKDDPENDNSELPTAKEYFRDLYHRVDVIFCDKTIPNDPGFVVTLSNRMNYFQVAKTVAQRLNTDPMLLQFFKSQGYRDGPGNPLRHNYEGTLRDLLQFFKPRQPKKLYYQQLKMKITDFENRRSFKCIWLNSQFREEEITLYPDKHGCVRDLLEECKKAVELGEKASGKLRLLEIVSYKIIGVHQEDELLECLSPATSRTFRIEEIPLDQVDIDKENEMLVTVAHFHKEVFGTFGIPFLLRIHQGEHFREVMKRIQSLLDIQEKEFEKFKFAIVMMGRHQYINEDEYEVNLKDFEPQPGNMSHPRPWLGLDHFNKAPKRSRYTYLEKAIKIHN
In short: as §1

[8] = molecular target: T5, USP8 (UniProt P40818)
T5 sequence (whole entry): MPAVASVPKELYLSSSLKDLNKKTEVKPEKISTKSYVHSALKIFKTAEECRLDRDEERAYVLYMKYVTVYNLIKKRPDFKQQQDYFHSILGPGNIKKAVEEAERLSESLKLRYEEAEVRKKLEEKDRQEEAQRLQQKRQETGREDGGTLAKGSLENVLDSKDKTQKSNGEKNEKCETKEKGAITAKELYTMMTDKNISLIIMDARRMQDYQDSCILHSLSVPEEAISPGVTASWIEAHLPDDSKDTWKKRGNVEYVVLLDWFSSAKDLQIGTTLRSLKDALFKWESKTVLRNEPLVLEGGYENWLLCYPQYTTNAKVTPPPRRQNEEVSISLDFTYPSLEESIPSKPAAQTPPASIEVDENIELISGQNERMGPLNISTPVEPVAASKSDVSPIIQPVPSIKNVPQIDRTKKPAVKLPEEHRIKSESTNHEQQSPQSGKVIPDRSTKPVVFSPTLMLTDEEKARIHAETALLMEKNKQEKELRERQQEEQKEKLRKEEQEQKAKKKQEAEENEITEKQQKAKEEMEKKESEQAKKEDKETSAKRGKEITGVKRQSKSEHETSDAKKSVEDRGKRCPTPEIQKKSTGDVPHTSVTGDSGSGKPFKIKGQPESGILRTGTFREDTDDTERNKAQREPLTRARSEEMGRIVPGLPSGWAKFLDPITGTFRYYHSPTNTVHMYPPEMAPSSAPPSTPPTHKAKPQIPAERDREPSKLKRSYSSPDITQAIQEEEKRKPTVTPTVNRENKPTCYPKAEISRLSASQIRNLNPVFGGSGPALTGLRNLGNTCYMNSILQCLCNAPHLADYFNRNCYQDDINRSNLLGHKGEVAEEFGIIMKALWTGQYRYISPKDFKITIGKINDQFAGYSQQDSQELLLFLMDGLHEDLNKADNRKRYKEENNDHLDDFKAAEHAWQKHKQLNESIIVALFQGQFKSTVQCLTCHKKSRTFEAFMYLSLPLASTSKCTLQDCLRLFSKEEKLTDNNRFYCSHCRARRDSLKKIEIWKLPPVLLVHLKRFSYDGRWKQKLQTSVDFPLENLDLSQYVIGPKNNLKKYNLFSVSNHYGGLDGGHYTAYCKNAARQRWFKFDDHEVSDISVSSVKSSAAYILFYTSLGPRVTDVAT
In short: as §1

[9] = molecular target: USP9X (UniProt Q93008)
Chain of USP9X (Q93008 whole entry): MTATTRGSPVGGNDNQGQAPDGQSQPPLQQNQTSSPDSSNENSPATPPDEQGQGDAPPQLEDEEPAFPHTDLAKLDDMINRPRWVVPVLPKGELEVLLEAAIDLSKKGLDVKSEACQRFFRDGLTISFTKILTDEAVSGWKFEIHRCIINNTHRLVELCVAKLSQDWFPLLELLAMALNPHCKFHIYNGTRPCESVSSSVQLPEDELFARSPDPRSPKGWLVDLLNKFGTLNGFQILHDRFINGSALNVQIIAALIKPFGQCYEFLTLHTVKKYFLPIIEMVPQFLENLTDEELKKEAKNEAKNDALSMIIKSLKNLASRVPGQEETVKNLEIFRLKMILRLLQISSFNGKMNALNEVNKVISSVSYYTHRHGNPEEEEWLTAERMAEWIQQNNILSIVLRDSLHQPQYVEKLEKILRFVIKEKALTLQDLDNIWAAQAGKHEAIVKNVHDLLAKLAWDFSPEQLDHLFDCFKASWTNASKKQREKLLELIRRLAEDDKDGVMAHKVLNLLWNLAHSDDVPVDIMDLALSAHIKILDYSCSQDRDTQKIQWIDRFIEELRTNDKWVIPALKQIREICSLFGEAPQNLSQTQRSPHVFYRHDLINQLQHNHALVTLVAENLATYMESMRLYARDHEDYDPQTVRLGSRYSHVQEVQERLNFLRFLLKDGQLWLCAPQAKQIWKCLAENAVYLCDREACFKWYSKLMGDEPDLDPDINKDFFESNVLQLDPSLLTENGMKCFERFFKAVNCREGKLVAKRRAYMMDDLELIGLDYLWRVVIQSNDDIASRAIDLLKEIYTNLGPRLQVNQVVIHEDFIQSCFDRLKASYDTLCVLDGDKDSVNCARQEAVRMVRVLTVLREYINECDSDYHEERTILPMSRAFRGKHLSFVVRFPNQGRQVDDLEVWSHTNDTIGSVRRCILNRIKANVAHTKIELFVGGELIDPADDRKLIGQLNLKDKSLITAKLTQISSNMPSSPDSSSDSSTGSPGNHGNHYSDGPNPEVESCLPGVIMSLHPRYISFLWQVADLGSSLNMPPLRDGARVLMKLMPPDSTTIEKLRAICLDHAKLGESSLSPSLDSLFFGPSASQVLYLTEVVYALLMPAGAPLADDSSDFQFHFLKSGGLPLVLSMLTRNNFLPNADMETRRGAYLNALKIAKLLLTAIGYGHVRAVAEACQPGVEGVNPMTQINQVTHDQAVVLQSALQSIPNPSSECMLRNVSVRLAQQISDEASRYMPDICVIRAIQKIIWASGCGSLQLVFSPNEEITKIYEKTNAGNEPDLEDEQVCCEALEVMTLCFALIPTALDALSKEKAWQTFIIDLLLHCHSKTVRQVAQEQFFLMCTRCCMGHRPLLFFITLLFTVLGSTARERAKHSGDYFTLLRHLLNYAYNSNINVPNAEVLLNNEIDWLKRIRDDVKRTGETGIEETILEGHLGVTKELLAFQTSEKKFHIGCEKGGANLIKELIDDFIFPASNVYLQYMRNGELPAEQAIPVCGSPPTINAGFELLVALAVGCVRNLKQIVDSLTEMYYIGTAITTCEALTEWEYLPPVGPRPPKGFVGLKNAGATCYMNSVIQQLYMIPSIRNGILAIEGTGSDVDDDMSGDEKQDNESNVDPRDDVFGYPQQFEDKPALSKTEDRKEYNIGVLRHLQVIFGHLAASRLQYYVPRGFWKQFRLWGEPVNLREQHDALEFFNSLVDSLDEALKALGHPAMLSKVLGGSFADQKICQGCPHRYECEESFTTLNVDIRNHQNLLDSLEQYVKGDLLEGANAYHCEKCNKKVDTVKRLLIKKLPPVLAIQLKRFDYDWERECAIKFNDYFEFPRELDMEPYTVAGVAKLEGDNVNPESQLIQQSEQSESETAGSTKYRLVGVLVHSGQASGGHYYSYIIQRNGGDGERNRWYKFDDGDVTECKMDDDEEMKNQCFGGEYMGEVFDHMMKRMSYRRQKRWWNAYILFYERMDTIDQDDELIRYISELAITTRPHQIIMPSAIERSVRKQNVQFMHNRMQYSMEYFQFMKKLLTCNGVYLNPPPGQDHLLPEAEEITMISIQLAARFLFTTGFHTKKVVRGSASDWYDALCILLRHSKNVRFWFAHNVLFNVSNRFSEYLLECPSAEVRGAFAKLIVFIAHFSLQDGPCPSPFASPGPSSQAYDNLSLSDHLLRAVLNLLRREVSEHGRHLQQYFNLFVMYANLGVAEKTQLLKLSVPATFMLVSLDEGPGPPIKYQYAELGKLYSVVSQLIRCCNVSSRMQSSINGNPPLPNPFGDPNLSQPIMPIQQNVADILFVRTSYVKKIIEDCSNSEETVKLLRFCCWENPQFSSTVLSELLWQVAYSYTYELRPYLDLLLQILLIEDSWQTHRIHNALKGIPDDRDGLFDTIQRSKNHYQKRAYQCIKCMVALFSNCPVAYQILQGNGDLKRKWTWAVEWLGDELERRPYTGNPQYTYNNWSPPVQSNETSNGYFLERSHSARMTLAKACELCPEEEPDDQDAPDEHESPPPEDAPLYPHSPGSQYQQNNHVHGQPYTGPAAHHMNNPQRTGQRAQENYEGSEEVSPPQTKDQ
In short: as §1

[10] = molecular target: UniProt O00487
Chain of UniProt O00487 (O00487 whole entry): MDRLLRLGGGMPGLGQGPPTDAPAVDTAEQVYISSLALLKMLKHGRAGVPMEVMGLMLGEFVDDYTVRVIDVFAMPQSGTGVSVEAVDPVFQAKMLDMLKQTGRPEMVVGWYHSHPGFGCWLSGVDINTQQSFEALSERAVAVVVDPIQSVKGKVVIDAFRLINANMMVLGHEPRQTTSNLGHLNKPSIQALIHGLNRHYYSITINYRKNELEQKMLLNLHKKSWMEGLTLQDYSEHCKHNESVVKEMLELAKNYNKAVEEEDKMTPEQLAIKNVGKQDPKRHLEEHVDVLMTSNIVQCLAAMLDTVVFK
In short: as §1

Measured: log2 ratio of Biotin-Ahx-Ub-VS probe labelling

O=C(CCl)N1CCCCCC1c1ncon1 (stereo not given)
inactive: [1] -0.342 | [2] 0.113 | [3] -0.552 | [4] -0.467 | [5] 0.214 | [6] 0.731 | [7] -0.491 | [8] -0.0227 | [9] -0.226 | [10] -0.0641

Cc1cc(NC(=O)CCl)n(-c2ccccc2)n1
inactive: [1] 0.45 | [2] -0.023 | [3] -0.584 | [4] 0.128 | [5] -0.00592 | [6] -0.0011 | [7] -0.0104 | [8] -0.118 | [9] 0.0409 | [10] -0.0689
